These results are taken from PubChem BioAssay (NCATS).

Structures are written as SMILES. Inconclusive results are not listed. The source made the active and inactive calls. Calls follow the shape of the dose curve; as a rule, active = well fitted inhibition curve with a large enough effect; inconclusive = small, poorly fitted or top-dose-only effect; inactive = no such curve, though single readings can be large or run the other way.

The nature of the test: Counterscreen qHTS for small molecule stabilizers of the endoplasmic reticulum resident proteome: GLuc-NoTag assay (AID 1508627). The note with it: Gaussia luciferase NoTag secretion counterscreen, luminescence, thapsigargin 100 nM for final 4 h; series mostly up to 76.4 µM. The text has this: Assay Provider: Brandon K. Harvey Ph.D.
National Institute on Drug Abuse, National Institutes of Health, Baltimore, MD
Endoplasmic reticulum (ER) dysregulation is associated with human pathologies including neurodegenerative, cardiovascular, muscular, and diabetic conditions. Maintenance of ER calcium is critical for functions of the ER and its depletion can lead to loss of ER resident proteins, in a process termed exodosis. Therapeutic compounds capable of attenuating the redistribution of ER proteins under pathological conditions may slow or stop disease progression. To identify such compounds, we performed a quantitative high-throughput screen (qHTS) using the SERCaMP assay, which monitors secretion of ER resident proteins triggered by calcium depletion.
SERCaMP was initially developed as a reporter of ER calcium homeostasis using a Gaussia luciferase with a modified signal peptide and carboxy-terminus (GLuc-SERCaMP), modifications that confer secretion of the reporter in response to ER calcium depletion (Henderson et al., 2014). The assay was used to screen 9,501 compounds, including a collection of drugs approved by the FDA (US), EMA (EU), NHI (Japan), and HC (Canada) regulatory agencies (Huang et al., 2011). Since the SERCaMP reporter reflects the exodosis phenomenon (Trychta et al., 2018a), compounds identified in the screen have the potential to prevent exodosis by different mechanisms such as stabilizing ER calcium or augmenting ERS retrieval.
1. Henderson, M.J., Wires, E.S., Trychta, K.A., Richie, C.T., and Harvey, B.K. (2014). SERCaMP: a carboxy-terminal protein modification that enables monitoring of ER calcium homeostasis. Mol Biol Cell 25, 2828-2839.
2. Huang, R., Southall, N., Wang, Y., Yasgar, A., Shinn, P., Jadhav, A., Nguyen, D.T., and Austin, C.P. (2011). The NCGC pharmaceutical collection: a comprehensive resource of clinically approved drugs enabling repurposing and chemical genomics. Sci Transl Med 3, 80ps16.
3. Trychta, K.A., Back, S., Henderson, M.J., and Harvey, B.K. (2018a). KDEL Receptors Are Differentially Regulated to Maintain the ER Proteome under Calcium Deficiency. Cell Rep 25, 1829-1840 e1826.
SEQUENCE No. (1, 2, 3, etc.); […] (e.g., Cells, Incubation, Reagent, etc.); VALUE and DESCRIPTION.
1; Reagent; 5 uL; 1000 SH-SY5Y cells per wells
3; Compound; 23 nL; Control inhibitor / compound library
5; Reagent; 100 nM; Thapsigargin
7; Reagent; 1 uL; 0.5x coelenterazine
8; Detection; Luminescence; ViewLux imaging system
NOTES (numbers refer to sequence above)
1; SH-SY5Y human neuroblastoma cells stably expressing the constitutively secreted GLuc (SH-SY5Y-GLuc-NoTag) cells were seeded in 1,536 well white tissue culture treated plates (Corning, Cat# 7464) in DMEM-high glucose-sodium pyruvate (ThermoFisher Scientific, Cat #10569) supplemented with 10% bovine growth serum (Hyclone), 10 U/ml penicillin (Gibco), 10 ug/ml streptomycin (Gibco), and 20 mM HEPES.
2; Assay plates were incubated for 5 hour at 37C in a humidified incubator containing 5% CO2.
4; Cells were then incubated for 19 hours at 37C, 5% CO2.
5; Thapsigargin was added at 100 nM to deplete ER calcium stores.
6; Cells were incubated for 4 hour (37 °C, 5% CO2)
7; Gaussia luciferase in the medium was measured by adding 1 ul of 0.5x coelenterazine (final concentration 0.07x) prepared in Gaussia Luciferase Glow Assay Buffer (Pierce), without addition of the Cell Lysis Buffer Reagent.
8; Luminescence was measured using a ViewLux CCD imaging system (Perkin Elmer) equipped with clear filters. […] The same controls were also used for the calculation of the Z' factor, a measure of assay quality control, as previously described (Zhang et al., 1999). For the initial validation of activity in the SERCaMP assays, hits from the primary screen were assayed again at 11-concentrations (1.3 nM - 76.6 uM). SH-SY5Y-GLuc-SERCaMP cells were assayed for ER Ca2+ depletion as outlined above.
1. Zhang, J.H., Chung, T.D., and Oldenburg, K.R. (1999). […]
(In general: A counterscreen serves to expose hits that act by an unwanted route or on another target.)
For the compound `CN1CCN(C(c2ccccc2)c2ccccc2)CC1`, the call was inactive.
For `CCN1CCN(c2cc3c(cc2F)c(=O)c(C(=O)O)cn3C2CC2)CC1` the value was “inactive”.
For `CCCOC(C(=O)OC1CCN(C)CC1)(c1ccccc1)c1ccccc1` the value was “inactive”.
For `CC(C)N=C(N)/N=C(\N)Nc1ccc(Cl)cc1` the value was “inactive”.
`CCCCCCCCCCCCCCCCCC(=O)OCC(O)CO` (configuration not stated): the call was inactive.
For `CC(=O)c1ccc2c(c1)N(CCCN1CCC(CCO)CC1)c1ccccc1S2` the value was “inactive”; for `Nc1nc2ncc(CNc3ccc(C(=O)N[C@@H](CCC(=O)O)C(=O)O)cc3)nc2c(=O)[nH]1`, “inactive”.
For `CN1C2CCC1CC(OC(=O)c1c[nH]c3ccccc13)C2` (configuration not stated) the value was “inactive”; for `CN(C)C(=S)SC(=S)N(C)C`, “inactive”; for `CN1[C@@H]2CC[C@H]1CC(OC(=O)c1c[nH]c3ccccc13)C2` (some centres not stated), “inactive”.
For `O=C(Nc1ccc(Oc2ccc(Cl)cc2)c(Cl)c1)c1cc(I)cc(I)c1O` the value was “inactive”; for `Oc1ccc(O)cc1`, “inactive”.
